Screening results deposited in PubChem by several laboratories.
Bcl-2 Bim block: human Bim-Bcl-2 interaction inhibition | P10415 | Bead-based flow cytometry, Bim peptide-Bcl-2 binding | inhibition, % at 10 µM | 190,000 compounds, 0.06% hits | AID 950; in the data active = inhibition above about 40%
Target sequence (P10415 whole entry, looked up): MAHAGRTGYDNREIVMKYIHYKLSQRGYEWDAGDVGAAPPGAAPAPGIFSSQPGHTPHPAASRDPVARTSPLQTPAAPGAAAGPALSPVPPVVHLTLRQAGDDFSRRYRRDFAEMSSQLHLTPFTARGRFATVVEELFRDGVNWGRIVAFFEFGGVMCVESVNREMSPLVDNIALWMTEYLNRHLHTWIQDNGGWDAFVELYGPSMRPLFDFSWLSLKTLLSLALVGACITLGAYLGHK
Bcl-B Bim block: disrupts Bim peptide binding to human Bcl-B | Q9HD36 | bead-based flow cytometry | inhibition, % at 10 µM | 190,000 compounds, 0.073% hits | AID 951
BCLXL inh: blocks human Bcl-xL binding to Bim BH3 peptide. 320,000 compounds, 0.7% hits. inhibition, % at 10.9 µM. Q07817. AID 2129. GST-Bcl-xL / FITC-Bim BH3 peptide fluorescence polarization;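 active = inhibition above the mean of all tested compounds plus 3 SD, cutoff set per campaign, cut at about 30% in these data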;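 also: inhibitors lower millipolarization by displacing the labeled peptide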
Bim-Bfl-1: disrupts Bim binding to human Bfl-1 | inhibition, % at 10 µM | Bead-based flow cytometry, Bim-Bfl-1 binding inhibition | 190,000 compounds, 0.12% hits
Target sequence (Q16548 whole entry, looked up): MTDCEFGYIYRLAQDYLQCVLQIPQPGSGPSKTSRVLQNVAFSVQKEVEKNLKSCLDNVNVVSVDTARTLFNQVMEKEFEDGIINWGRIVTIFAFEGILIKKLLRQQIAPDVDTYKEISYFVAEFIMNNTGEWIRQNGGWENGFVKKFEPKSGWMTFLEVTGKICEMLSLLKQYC
Bim-Bcl-XL: inhibitors of Bim-Bcl-XL interaction, human. Q07817. Bim peptide-Bcl-XL binding, bead flow cytometry, fluorescence. inhibition, % at 10 µM. 190,000 compounds, 0.04% hits. AID 1007
Bcl-W Bim block: inhibitors of Bim-Bcl-W interaction, human; bead-based flow cytometry, Bim peptide-Bcl-W binding; inhibition, % at 10 µM; 190,000 compounds, 0.02% hits;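 also: higher means less fluorescent Bim peptide bound to Bcl-W beads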
Hits are given with their value; - = inactive; . = no result shown; + = active, no number. The list is not random: actives were taken first. Their share in the collection is about 0.81%. Rule as the data show it, unless noted: active = inhibition above about 40%.

SMILES	Bcl-2 Bim block	Bcl-B Bim block	BCLXL inh	Bim-Bfl-1	Bim-Bcl-XL	Bcl-W Bim block
O=C(NCCN1CCN(C(=O)Nc2ccccc2)CC1)Nc1ccccc1	-	-	112.1	-	-	-
CCOc1ccc2noc3c2c1C(=O)c1ccccc1-3	-	-	152	-	-	-
O=C1Nc2ccc(Br)cc2C12NNc1ccccc1O2 (configuration not stated)	-	-	-	-	-	-
CCN(CC)Cc1c(O)ccc2cc(-c3nc4ccccc4n3C)c(=O)oc12	.	.	36	.	.	.
COc1ccc(NS(=O)(=O)c2cn(C)cn2)c(OC)c1	.	.	-	.	.	.
CC(/C=N\NC(=O)c1ccc2c(c1)OCO2)c1ccccc1 (configuration not stated)	.	.	-	.	.	.
CC1CCN(CCCn2c(SCC(=O)Nc3ccccc3Cl)nc3ccccc3c2=O)CC1	-	-	-	-	-	-
COc1ccccc1C(=O)NCCC(=O)N(C)CC(=O)Nc1c(Cl)cccc1Cl	.	.	-	.	.	.
O=S(=O)(c1ccc(Oc2ccc(Cl)cc2)nc1)N1CCOCC1	.	.	-	.	.	.
Cc1cccn2c(=O)c3cc(C#N)c(=NC(=O)c4ccncc4)n(CCCOC(C)C)c3nc12	-	-	73	-	-	-
Cc1cccc(NC2=Nc3ccccc3N3C2=Nc2c(c(C)nn2-c2ccccc2)C3c2ccc(O)c(O)c2)c1 (configuration not stated)	-	-	48	-	-	-
C#CCOCCOCCOCCNc1nc(N2CCN(C(=O)[C@H]([C@@H](C)CC)n3cc([C@@H](N)CO)nn3)CC2)nc(N2CCN(C(=O)[C@H]([C@@H](C)CC)n3cc([C@@H](N)CC(C)C)nn3)CC2)n1	-	-	43	-	-	-
CN(C)c1ccc2c3c(cccc13)C(=O)N(c1ccccc1)C2=O	-	-	81	-	-	-
COc1ccc2nc3ccccc3nc2c1	-	-	35.3	-	-	-
Cc1ccc2nc3c(cc(C(=O)NCCN4CCOCC4)c(=N)n3CCCN3CCOCC3)c(=O)n2c1	.	.	-	.	.	.
COc1ccc(C2Nc3cccc4cccc(c34)N2)cc1	-	-	-	-	-	-
O=C(CN1C(=O)NC2(CCCCC2)C1=O)Oc1ccc2c(C(F)(F)F)cc(=O)oc2c1	.	.	33.4	.	.	.
CN(C(=O)CS(=O)(=O)c1cn(CC(=O)N2CCCC2)c2ccccc12)c1ccccc1	.	.	-	.	.	.
CCOC(=O)N1CC=C2C(C#N)=C(N)C(C#N)(C#N)[C@H](c3ccc(OCC)c(OCC)c3)[C@H]2C1	-	-	-	-	-	-
O=Cc1c(Sc2ccccn2)nc2ccccn2c1=O	-	-	53.0	-	-	-
Cc1cc(/C=N/NC(N)=S)c(O)c(/C=N/NC(N)=S)c1	.	.	+	.	.	.
Cc1ccc(N(CC(O)CN2C(=O)NC(C)(C)C2=O)S(=O)(=O)c2ccc([N+](=O)[O-])cc2)cc1 (configuration not stated)	.	.	-	.	.	.
C1=C(c2ccc(-c3ccccc3)cc2)Nc2ncnn2C1c1ccco1 (configuration not stated)	-	-	.	-	-	-
C=CCN=c1scc(-c2ccco2)n1/N=C/c1ccc(O)c(O)c1O	.	.	-	.	.	.
Cn1c(/N=C/c2c(O)ccc3ccccc23)nc2ccccc21	-	-	36	-	-	-
SMILES	Bcl-2 Bim block	Bcl-B Bim block	BCLXL inh	Bim-Bfl-1	Bim-Bcl-XL	Bcl-W Bim block
O=C(NCc1ccccc1C(F)(F)F)C1CC(c2ccc(C(F)(F)F)cc2)=NO1 (configuration not stated)	.	.	-	.	.	.
C/C(O)=c1/ccc2cccc3nc(C)nc1c23	-	-	71	-	-	-
COc1ccc(C(=O)N=c2c(C#N)cc3c(=O)n4cccc(C)c4nc3n2Cc2ccco2)cc1	-	-	.	-	-	-
Cc1ccn2c(CNCc3cnn(C)c3)c(C(=O)N3CCCCCC3)nc2c1	.	.	67	.	.	.
O=C(NCc1ccccn1)c1ccc(NS(=O)(=O)c2ccccc2)cc1	.	.	-	.	.	.
COc1ccc(NS(=O)(=O)c2cc(NC(=O)c3ccc(=O)[nH]c3)ccc2N2CCCC2)cc1	.	.	-	.	.	.
